The source of these data is PubChem BioAssay (EPA / NIEHS).

Inconclusive results are not listed. Activity calls are given as the source filed them. The calls were made as follows, unless noted: active = hit-call score of the fitted dose curve at least 0.9, where 1 is the maximum; inconclusive = response in the unintended direction; inactive = score below 0.9.

Read-out in test [1]: organic anion transporter (SLCO1B1), SLCO1B1 (gene 10599)
Put plainly: CLD_SLCO1B1_24hr: CellzDirect (CLD) Gene Expression Assay for organic anion transporter (SLCO1B1) at 24 hours (AID 2283690). The method in brief: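 Primary human hepatocytes (two donor preparations) dosed daily for two days with chemicals at multiple concentrations, 0.2% DMSO vehicle. SLCO1B1 mRNA at 24 h measured by qNPA chemiluminescence; induction fitted relative to DMSO.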

Read-out in test [2]: sulfotransferase (SULT2A), SULT2A1 (gene 6822)
Description: CLD_SULT2A_24hr: CellzDirect (CLD) Gene Expression Assay for sulfotransferase (SULT2A) at 24 hours (AID 2283694).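 As to AC50: potency for increased SULT2A1 mRNA level as induction over DMSO baseline.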 The gist of the method:
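Primary human hepatocytes from two donor preparations were dosed daily with fresh solutions, vehicle 0.2% DMSO. At 24 h, lysates went to quantitative nuclease protection (qNPA) with S1 digestion and chemiluminescent readout. Cytotoxicity was annotated from phase-contrast morphology.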

Read-out in test [3]: Cytochrome P450 3A4 (Homo sapiens) (UniProt P08684)
Description: CLD_CYP3A4_48hr: CellzDirect (CLD) Gene Expression Assay for xenobiotic metabolism (CYP3A4) at 48 hours (AID 2283698). The gist of the method: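 Primary human hepatocytes from two donor preparations dosed daily for two days with multiple chemical concentrations, 0.2% DMSO vehicle. CYP3A4 mRNA at 48 h by quantitative nuclease protection assay, chemiluminescence, positive fit versus DMSO; cytotoxicity flagged morphologically.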

Read-out in test [4]: xenobiotic metabolism (CYP1A2), CYP1A2 (gene 1544)
Put plainly: CLD_CYP1A2_48hr: CellzDirect (CLD) Gene Expression Assay for xenobiotic metabolism (CYP1A2) at 48 hours (AID 2283703). The gist of the method: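 Primary human hepatocytes from two donor preparations were dosed daily for two days at multiple concentrations in 0.2% DMSO vehicle. CYP1A2 mRNA was measured at 48 hours by chemiluminescent quantitative nuclease protection assay, with gain of signal fitted versus DMSO and cytotoxicity annotated from morphology.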

Read-out in test [5]: Broad substrate specificity ATP-binding cassette transporter ABCG2 (Homo sapiens) (UniProt Q9UNQ0)
Put plainly: CLD_ABCG2_48hr: CellzDirect (CLD) Gene Expression Assay for ABC Transporter (ABCG2) at 48 hours (AID 2283704).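 As to AC50: potency for induction of ABCG2 mRNA above the DMSO baseline.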 The method in brief: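 Primary human hepatocytes from two donors, dosed daily for 2 days, 0.2% DMSO vehicle, several concentrations. ABCG2 mRNA at 48 h by qNPA chemiluminescence, gain fitted versus DMSO; cytotoxicity flagged by morphology.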

Read-out in test [6]: organic anion transporter (SLCO1B1), SLCO1B1 (gene 10599)
Put plainly: CLD_SLCO1B1_48hr: CellzDirect (CLD) Gene Expression Assay for organic anion transporter (SLCO1B1) at 48 hours (AID 2283707). The gist of the method: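 Primary human hepatocytes from two donor preparations dosed daily for two days with multiple concentrations, 0.2% DMSO vehicle. SLCO1B1 mRNA at 48 h by quantitative nuclease protection assay, chemiluminescence; gain-of-signal fitted versus DMSO.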

Read-out in test [7]: alkyl and aryl transferase (GSTA2), GSTA2 (gene 2939)
Description: CLD_GSTA2_48hr: CellzDirect (CLD) Gene Expression Assay for alkyl and aryl transferase (GSTA2) at 48 hours (AID 2283708).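 Also: active means mRNA induction above DMSO vehicle baseline.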 The gist of the method:
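Primary human hepatocytes dosed daily for two days (0.2% DMSO vehicle), harvested at 48 h. GSTA2 mRNA induction measured by quantitative nuclease protection assay with chemiluminescent imaging, fitted for gain of signal relative to DMSO.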

Read-out in test [8]: glucuronosyltransferase (UGT1A1), UGT1A1 (gene 54658)
Put plainly: CLD_UGT1A1_48hr: CellzDirect (CLD) Gene Expression Assay for glucuronosyltransferase (UGT1A1) at 48 hours (AID 2283709).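 Also: actives increase expression relative to DMSO so potency refers to induction.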 The method in brief: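 Human primary hepatocytes dosed daily for two days (0.2% DMSO vehicle), harvested at 48 h. UGT1A1 mRNA induction measured by quantitative nuclease protection assay with chemiluminescence; gain of signal versus DMSO; cytotoxicity flagged from morphology.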

Read-out in test [9]: sulfotransferase (SULT2A), SULT2A1 (gene 6822)
Description: CLD_SULT2A_48hr: CellzDirect (CLD) Gene Expression Assay for sulfotransferase (SULT2A) at 48 hours (AID 2283710).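 Also: hits raise SULT2A1 transcript above the 0.2% DMSO vehicle baseline.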 The gist of the method: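 Primary human hepatocytes (two donor preparations) dosed daily for two days with chemicals at multiple concentrations, vehicle 0.2% DMSO; SULT2A1 mRNA induction at 48 h by quantitative nuclease protection assay, chemiluminescent read-out, fitted for gain of signal versus DMSO.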

Test [10] in a line: CEETOX_H295R_MTT_cell_viability: Viability Assessment in the CeeTox HT-H295R MTT Assay (AID 2283718; active = hit-call score of the fitted dose curve at least 0.9, where 1 is the maximum; inactive = score below 0.9). The method in brief:
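MTT reduction (0.5 mg/ml, 4 h at 37 C; absorbance at 570 and 650 nm) gave viability as background-corrected percent change versus controls. H295R cells had 48 h forskolin (10 uM) prestimulation, then 48 h chemical exposure at 0.1% DMSO.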

Read-out in test [11]: ABC Transporter (ABCB1), ABCB1 (gene 5243)
Put plainly: CLD_ABCB1_48hr: CellzDirect (CLD) Gene Expression Assay for ABC Transporter (ABCB1) at 48 hours (AID 2283695). The method in brief: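 Primary human hepatocytes from two donor preparations dosed daily on two consecutive days with 0.2% DMSO vehicle. Harvest at 48 h. ABCB1 mRNA quantified by qNPA with chemiluminescence and fitted for gain of signal versus DMSO.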

The nature of test [12]: STM_H9_OrnithineISnorm_perc: Stemina devTOX quickPredict H9 human embryonic stem cell (hESC)-based Assay for Ornithine (ORN) Metabolite Biomarker, Normalized (AID 2283712; active = hit-call score of the fitted dose curve at least 0.9, where 1 is the maximum; inactive = score below 0.9;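 also: ornithine released into spent medium during last day measured by mass spectrometry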). The gist of the method: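 H9 human embryonic stem cells kept pluripotent receive test chemical over 72 h, refreshed daily by media exchange. Media from the closing 24 h is deproteinized and analysed by UPLC-HRMS on an amide column; ornithine signal is scaled to labelled standard and vehicle.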

Test [13] can be described thus: STM_H9_CystineISnorm_perc: Stemina devTOX quickPredict H9 human embryonic stem cell (hESC)-based Assay for Cystine (CYSS) Metabolite Biomarker, Normalized (AID 2283713; active = hit-call score of the fitted dose curve at least 0.9, where 1 is the maximum; inactive = score below 0.9). The gist of the method: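 H9 hESC, pluripotent; compound 72h, re-dosed q24h with medium change. Last-24h medium → 40% acetonitrile deproteinization → UPLC-HRMS. CYSS area / C13-CYSS standard, then % of 0.1% DMSO median.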

Test [14] is described as follows: STM_H9_OrnCyssISnorm_ratio: Stemina devTOX quickPredict H9 human embryonic stem cell (hESC)-based Assay for Ornithine (ORN):Cystine (CYSS) Ratio (AID 2283714). The gist of the method: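 Steps: H9 hESCs in pluripotent state dosed 72h, medium plus compound renewed every 24h; conditioned medium from the final 24h deproteinized in 40% acetonitrile; ORN and CYSS quantified by UPLC-HRMS with C13 spike-ins; ratio relative to vehicle.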

Read-out in test [15]: glucuronosyltransferase (UGT1A1), UGT1A1 (gene 54658)
Put plainly: CLD_UGT1A1_24hr: CellzDirect (CLD) Gene Expression Assay for glucuronosyltransferase (UGT1A1) at 24 hours (AID 2283696). The method in brief: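 Primary human hepatocytes from two donor preparations were dosed (0.2% DMSO vehicle) and harvested at 24 h; UGT1A1 mRNA induction was quantified by chemiluminescent qNPA, fitted as gain relative to DMSO.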

Read-out in test [16]: Cytochrome P450 2B6 (Homo sapiens) (UniProt P20813)
Put plainly: CLD_CYP2B6_48hr: CellzDirect (CLD) Gene Expression Assay for xenobiotic metabolism (CYP2B6) at 48 hours (AID 2283699).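 Also: actives raise transcript level above DMSO so potency reflects induction.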 The method in brief: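 Primary human hepatocytes dosed daily for two days over multiple concentrations, 0.2% DMSO vehicle; CYP2B6 mRNA quantified at 48 h by qNPA chemiluminescence. Induction fitted as gain of signal versus DMSO; cytotoxicity annotated by morphology.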

Read-out in test [17]: Glyceraldehyde-3-phosphate dehydrogenase (Homo sapiens) (UniProt P04406)
Put plainly: CLD_GAPDH_48hr: CellzDirect (CLD) Gene Expression Assay for Baseline Control (Glyceraldehyde 3-phosphate dehydrogenase) at 48 hours (AID 2283706).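 Also: active means higher GAPDH mRNA than DMSO vehicle.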 The method in brief: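 Primary human hepatocytes dosed daily for two days with fresh chemical at multiple concentrations, 0.2% DMSO vehicle; GAPDH mRNA measured at 48 h by quantitative nuclease protection assay with chemiluminescence, fitted upward relative to DMSO as background control.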

Read-out in test [18]: xenobiotic metabolism (CYP1A1), CYP1A1 (gene 1543)
Put plainly: CLD_CYP1A1_48hr: CellzDirect (CLD) Gene Expression Assay for xenobiotic metabolism (CYP1A1) at 48 hours (AID 2283705). The gist of the method: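 Primary human hepatocytes from two donors dosed daily for two days at multiple concentrations, 0.2% DMSO vehicle; CYP1A1 mRNA induction at 48 h by qNPA chemiluminescence. Cytotoxicity noted by phase-contrast morphology.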

Read-out in test [19]: alkyl and aryl transferase (GSTA2), GSTA2 (gene 2939)
Description: CLD_GSTA2_24hr: CellzDirect (CLD) Gene Expression Assay for alkyl and aryl transferase (GSTA2) at 24 hours (AID 2283693). The gist of the method: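 Primary human hepatocytes (two donor preparations) dosed daily for two days with chemicals at multiple concentrations (vehicle 0.2% DMSO); GSTA2 mRNA at 24 h measured by qNPA chemiluminescence, gain-of-signal versus DMSO.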

One may read the AC50 as the concentration at which the activity in the assay is half-maximal.

Chain of Broad substrate specificity ATP-binding cassette transporter ABCG2 (Homo sapiens) (Q9UNQ0 whole entry, looked up): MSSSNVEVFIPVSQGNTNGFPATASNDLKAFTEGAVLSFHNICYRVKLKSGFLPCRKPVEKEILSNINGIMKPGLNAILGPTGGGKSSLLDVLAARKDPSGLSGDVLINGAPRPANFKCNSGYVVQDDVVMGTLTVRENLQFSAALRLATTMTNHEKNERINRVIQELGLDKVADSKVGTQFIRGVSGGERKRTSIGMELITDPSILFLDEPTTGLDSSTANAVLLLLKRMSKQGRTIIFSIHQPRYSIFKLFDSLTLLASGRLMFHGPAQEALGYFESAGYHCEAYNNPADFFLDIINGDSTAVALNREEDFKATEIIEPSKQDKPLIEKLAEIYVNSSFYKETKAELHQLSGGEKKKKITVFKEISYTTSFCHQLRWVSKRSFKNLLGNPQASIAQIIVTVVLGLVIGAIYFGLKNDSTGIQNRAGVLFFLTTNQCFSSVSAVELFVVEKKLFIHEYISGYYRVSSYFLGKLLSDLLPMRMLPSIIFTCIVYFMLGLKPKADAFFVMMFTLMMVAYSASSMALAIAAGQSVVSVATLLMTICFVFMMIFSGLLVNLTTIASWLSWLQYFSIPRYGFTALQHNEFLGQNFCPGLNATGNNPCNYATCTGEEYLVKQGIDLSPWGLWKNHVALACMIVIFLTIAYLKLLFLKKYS
Chain of Glyceraldehyde-3-phosphate dehydrogenase (Homo sapiens) (P04406 whole entry, looked up): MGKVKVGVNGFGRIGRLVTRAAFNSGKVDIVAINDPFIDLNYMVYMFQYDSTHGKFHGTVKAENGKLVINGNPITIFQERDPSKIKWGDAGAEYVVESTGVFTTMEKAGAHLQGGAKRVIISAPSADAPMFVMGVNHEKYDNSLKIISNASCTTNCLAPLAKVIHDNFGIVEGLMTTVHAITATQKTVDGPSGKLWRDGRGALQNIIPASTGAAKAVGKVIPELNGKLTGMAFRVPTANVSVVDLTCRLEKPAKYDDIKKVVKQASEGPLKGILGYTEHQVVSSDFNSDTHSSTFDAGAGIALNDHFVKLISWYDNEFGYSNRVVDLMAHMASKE
Chain of Cytochrome P450 3A4 (Homo sapiens) (P08684 whole entry, looked up): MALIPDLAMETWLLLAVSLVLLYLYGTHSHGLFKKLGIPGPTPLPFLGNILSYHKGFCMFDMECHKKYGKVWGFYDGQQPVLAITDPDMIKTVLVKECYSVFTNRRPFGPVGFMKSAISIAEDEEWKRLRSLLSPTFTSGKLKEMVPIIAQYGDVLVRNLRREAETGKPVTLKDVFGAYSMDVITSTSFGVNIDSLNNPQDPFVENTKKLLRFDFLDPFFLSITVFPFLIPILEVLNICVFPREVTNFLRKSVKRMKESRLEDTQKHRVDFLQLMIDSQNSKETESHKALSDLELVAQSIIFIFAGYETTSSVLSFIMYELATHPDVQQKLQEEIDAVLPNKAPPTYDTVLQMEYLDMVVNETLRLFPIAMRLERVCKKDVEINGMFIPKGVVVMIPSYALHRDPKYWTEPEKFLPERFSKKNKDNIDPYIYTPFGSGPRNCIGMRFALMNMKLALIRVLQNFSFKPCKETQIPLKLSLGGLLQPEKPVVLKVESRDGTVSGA

On to `C#CCC1=C(C)C(OC(=O)C2C(C=C(C)C)C2(C)C)CC1=O` (configuration not stated), for which the result in [1], in [2], in test [5], in [6], in test [7] and in test [9] was inactive. Besides, the compound was called inactive in [10]. Further, the AC50 in test [3] is 14.1 µM (active); in test [4], 20 µM (active); in [8], 3.87 µM (active).
Regarding `C=C(C)[C@H]1Cc2c(ccc3c2O[C@@H]2COc4cc(OC)c(OC)cc4[C@@H]2C3=O)O1`, the compound was called inactive in test [1], in test [11], in test [8] and in test [9]. Further, the AC50 in test [2] is 3.88 µM (active); in test [5], 0.309 µM (active); in test [7], 0.66 µM (active); in test [12], 0.347 µM (active); in test [13], 0.279 µM (active); in test [14] it was 0.333 µM (active).
As for `Cc1nn(-c2cc(NS(C)(=O)=O)c(Cl)cc2Cl)c(=O)n1C(F)F`, the result in test [1], in test [2], in test [15], in [4], in test [17] and in [6] was inactive. For the same compound, the compound was classed as inactive in test [8], in [9] and in test [13]. In addition, the AC50 in test [16] is 6.7 µM (active); in test [12] it was 0.114 µM (active).
Regarding `CC(COc1ccc(Oc2ccccc2)cc1)Oc1ccccn1` (configuration not stated), the result in test [1], in [2], in test [5], in [6], in [9] and in [10] was inactive. Besides, the AC50 in test [8] was 4.89 µM (active); in test [12], 70.3 µM (active); in [13], 0.0124 µM (active).
Regarding `CCOC(=O)CC(SP(=O)(OC)OC)C(=O)OCC` (configuration not stated), the call in [1], in [4], in test [5], in test [18], in test [17] and in [6] was inactive. Further, the compound was called inactive in [7], in test [8] and in [9]. In addition, the AC50 in test [3] is 20 µM (active).
As for `CC(C)[C@H](C(=O)O[C@H](C#N)c1cccc(Oc2ccccc2)c1)c1ccc(Cl)cc1`, the call in [1], in [2], in [7], in test [9] and in test [10] was inactive. Further, the AC50 is 20 µM (active) in test [4]; 7.47 µM (active) in [8]; 50 µM (active) in test [12]; 80.5 µM (active) in [13]; 74.2 µM (active) in [14].
Take `COc1ccc(C(=CC(=O)N2CCOCC2)c2ccc(Cl)cc2)cc1OC`: the compound was called inactive in test [1], in test [2], in test [15], in test [8], in [9] and in [13]. For the same compound, the result in test [14] and in test [10] was inactive. Further, the AC50 in [16] was 3.59 µM (active); in test [5], 32 µM (active); in test [7], 32.2 µM (active); in test [12] it was 0.119 µM (active).
On to `CCCOc1nn(C(=O)NS(=O)(=O)c2ccccc2C(=O)OC)c(=O)n1C`, for which the call in test [1], in [19], in test [2], in test [16], in [4] and in test [5] was inactive. The compound was called inactive in test [17], in test [6], in [7] and in test [8].
